Assay outcomes as filed in PubChem BioAssay.
In the library only some 7% were active in any assay of this set; here they are far more common.
IL1B secr inh: qHTS for Inhibitors of Inflammasome Signaling: IL-1-beta AlphaLISA Primary Screen | AID 743279, 2014 | THP-1 LPS/ATP IL-1B secretion, AlphaLISA, 16 h; hits give low values | activity change, % at 57.5 µM | actives 4.7% (n = 360,000); in the data active = activity change below about -50%; inconclusive = mostly about -30% to -49%; note: % is set by controls: 0 for no effect and ±100 for the full control effect
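Secreted IL-1B measured by AlphaLISA bead assay after 16 h compound exposure of THP-1 cells; compounds (final up to 57.5 uM) added 1 h before LPS (250 ng/mL) and ATP (1.25 mM) stimulation; lower signal means less secretion.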
S2 tox: Viability Counterscreen for Primary qHTS for Inhibitors of ATXN expression; Potency, µM (top dose mostly 56.7 µM), most hits filed as cytotoxic; AID 651635, 2014; S2 cells (HEK-293 line with an ATXN2-luciferase reporter) viability, CellTiter-Fluor protease fluorescence, 24 h; actives 0.49% (n = 400,000); note: potency is the fitted concentration of half-maximal effect; nearly all actives have a fitted effect of over 40% in size
a7 integrin act: qHTS for Activators of Integrin-Mediated Alleviation for Muscular Dystrophy. alpha7betagal myoblasts, beta-gal FDG fluorescence, 48 h. Potency, µM (top dose mostly 38.3 µM), for inactives: at the top dose activation, usual class: activators. actives 0.064% (n = 350,000);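 note: potency is the fitted concentration of half-maximal effect; 100% = response of the positive control SU9516; nearly all actives have a fitted effect of over 60% in size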
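Alpha7betagal+/- myoblasts (passage 13) were plated 16-24 hr, then exposed to compounds (1:260 dilution of DMSO stock) for 48 hours at 37C. After MPER lysis, β-galactosidase reporter activity was read as FDG fluorescence (ex 480/em 540) after 30 minutes.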
ATXN2 expr inh: Primary qHTS for Inhibitors of ATXN expression; AID 1745845, 2022; actives 0.72% (n = 360,000); Potency, µM (doses to about 57 µM), inactives show at the highest dose activity change, negative = inhibition, actives largely listed as inhibitors; HEK-293 ATXN2-luciferase reporter, luminescence, 24 h; note: potency is the fitted concentration of half-maximal effect; % is set by controls: 0 for no effect and ±100 for the full control effect; nearly all actives have a fitted effect of over 55% in size
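qHTS (up to 57 uM final) was run with 24 h compound exposure of reporter cells at 37 °C. Each well was multiplexed: SteadyGlo luminescence measured ATXN2-luciferase expression after a fluorogenic Gly-Phe-AFC viability readout (25 uM final).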
DRD3 agonist: qHTS of D3 Dopamine Receptor Agonist: qHTS; D3R DiscoveRx beta-arrestin cells, luminescence, 90 min; max activation, %; actives 0.58% (n = 410,000); in the data active = max activation above about 30%; note: 0% is about no effect
Target sequence (P35462 whole entry, looked up): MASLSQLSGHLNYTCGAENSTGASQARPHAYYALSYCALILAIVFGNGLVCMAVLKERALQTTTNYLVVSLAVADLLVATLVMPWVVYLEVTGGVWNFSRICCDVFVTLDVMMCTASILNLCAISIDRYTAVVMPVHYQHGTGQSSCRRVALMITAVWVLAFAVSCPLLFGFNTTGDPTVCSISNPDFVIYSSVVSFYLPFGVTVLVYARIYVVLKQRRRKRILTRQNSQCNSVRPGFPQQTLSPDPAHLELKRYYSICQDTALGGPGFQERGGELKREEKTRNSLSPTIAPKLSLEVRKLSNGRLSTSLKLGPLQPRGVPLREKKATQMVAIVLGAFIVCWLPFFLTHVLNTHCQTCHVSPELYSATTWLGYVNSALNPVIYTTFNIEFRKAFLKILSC
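Agonist-mode cell screen: cells plated at 1500/well and incubated overnight at 37 °C, then exposed to library compounds for 90 min at 37 °C. Detection reagent was added for 30–60 min at room temperature, and luminescence was read.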
D3 antag: qHTS of D3 Dopamine Receptor Antagonist: qHTS; D(3) dopamine receptor (Homo sapiens), P35462; D3R cells, DiscoveRx beta-arrestin luminescence, antagonist mode; hits give low values; max response, negative = inhibition, %; actives 2.5% (n = 360,000); in the data active = max response below about -50%; inconclusive = no clear call, values can overlap the other calls; note: % is set by controls: 0 for no effect and ±100 for the full control effect
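Cells plated overnight at 1500 cells/well, then exposed to library compounds with dopamine controls for 90 minutes at 37 degrees C. DiscoveRx reagent added for 30–60 minutes at room temperature; luminescence read, quantitative HTS format.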
* hit, by the source's call; i = inactive; ? = inconclusive; / = not tested or not shown; [ ] = dose if it differs, or a comment. Unless noted, calls come from the whole dose curve; as a rule, active = well fitted curve in the direction sought with a large enough effect; inconclusive = small, poorly fitted or top-dose-only effect, or another doubt; inactive = no such curve, though single readings can be large; an effect the other way counts as inactive or inconclusive.

SMILES	IL1B secr inh	S2 tox	a7 integrin act	ATXN2 expr inh	DRD3 agonist	D3 antag
Nc1cc(=O)[nH]c(SCc2ccc(Cl)cc2Cl)n1	67	i	-17%	/	30*	20
O=C(Nc1nnc(-c2ccc(Cl)cc2)o1)c1nc2ccccc2s1	21	i	13%	-5%	-9	-74*
CN(C)S(=O)(=O)c1ccc(C(=O)Nc2ccccc2C(=O)O)cc1	1	i	12%	11%	4	0
O=C(Oc1ccc(Cl)c2cccnc12)c1ccco1	64	i	-54%	-20%	-40	-138*
CCCNC(=O)c1cc(C2CCCN(S(=O)(=O)c3ccccc3)C2)on1 (stereo not drawn)	43	i	/	-14%	-3	?
CCc1ccc(NC(=O)C2CCCN(S(=O)(=O)c3ccc4c(c3)CC(C)N4C(C)=O)C2)cc1 (stereo not drawn)	-5	i	3%	?	1	20
CCCOC(=O)c1ccc(Oc2c(-c3ccc(OCC)cc3O)n[nH]c2C)cc1	-102*	/	-36%	?	24	2
N=c1n(CCN2CCCCC2)c2ccccc2n1CC(=O)c1cccs1	-76*	i	-72%	?	-38	-63*
Oc1[nH]c2ccccc2c1N=Nc1ccc(C(F)(F)F)cn1	29	i	-11%	87%	4	15
COc1cnc(-c2ccccn2)nc1Sc1cccc(Cl)c1	-8	?	-7%[7.66 µM]	?	-5	-71*
COc1cc(-c2nnc(SCC(=O)OC3CCCCC3)o2)cc(OC)c1OC	-60*	i	16%	2%	10	14
CN(C)S(=O)(=O)c1ccc(Cl)c(C(=O)NCC2CCCCC2)c1	33	i	-21%	5%	5	1
COc1c[nH]n(C2CCCCC2)c(=O)c1=O	-16	22µM*	-11%[7.66 µM]	0%	-6	?
O=C1C2CCCCN2C(=O)N1CCCN1CCN(c2ccc(F)cc2)CC1 (stereo not drawn)	21	i	6%	-15%	-21	-57*
CCN(CC(=O)Nc1ccccc1C(F)(F)F)C(=O)c1ccc2[nH]c3c(c2c1)CC(C)CC3 (stereo not drawn)	-62*	i	-21%	-24%	4	5
COc1ccc(OC(=O)COc2cccc(C)c2)cc1	35	i	?	-6%	-6	-19
O=c1c2ccccc2[nH]c(=S)n1CCCN1CCC(Cc2ccccc2)CC1	-2	?	-16%	/	-17	-90*
CCC/C(C#Cc1ccsc1)=C1/c2ccccc2C(=O)N1c1ccccc1	-89*	?	-27%	?	-17	-10
O=S1(=O)CCOCCCN1Cc1cccc(F)c1	0	i	4%	-2%	0	0
Cn1c(N)c(C(=O)COC(=O)c2cc(-c3ccco3)nc3ccccc23)c(=O)n(C)c1=O	-25	?	-25%	-17%	6	-11
CCOC(=O)CCn1cnc2onc(-c3ccccc3Cl)c2c1=O	/	i	/	3%	0	/
Cc1cc(C)nc(NC(N)=NCCc2c[nH]c3ccccc23)n1	-95*	i	-15%	?	11	-12
O=C(OCc1nc2ccc(Cl)cc2n1CCO)c1ccc2c(c1)OCO2	17	i	13%	7%	-3	-7
Clc1cccc(Cl)c1/C=C/c1nc2ccccc2[nH]1	-26	?	15%	106%	-24	10
COc1ccc(CP(=O)(c2ccccc2)c2ccccc2)cc1	1	i	8%	3%	-8	0
Cc1ccc(-c2nn(-c3ccccc3Cl)cc2C(=O)NCC2CCCO2)cc1 (stereo not drawn)	-13	i	24%	-2%	-9	5
CCOc1cccc(-c2cc(C(=O)NN)[nH]n2)c1	8	?	-26%	-7%	3	-1
CCCC1=NN(C(=O)C(=O)Nc2ccc(Br)cc2)C(O)(C(F)(F)F)C1 (stereo not drawn)	21	?	-19%	?	-9	-56*
COc1ccccc1N1CCN(C(=O)CN2C(=O)COc3ccc(S(=O)(=O)N4CCC(C)CC4)cc32)CC1	/	i	/	6%	2	/
